These results are taken from article PMC5540273 (PLoS ONE, 2017).

Holding throughout (conditions): concentration: 1 μM, replicates: in singlicate; n = 1
Experiment [1] relates to T1, YANK3.
T1 construct: gene STK32C

Experiment [2] has as its system T2, YES.
T2 construct: gene YES1

Experiment [3] has as its system T3, YSK1.
T3 construct: gene STK25

Experiment [4] has as its system T4, YSK4.
T4 construct: gene MAP3K19

Experiment [5] relates to ZAK.
The subject of experiment [6] is ZAP70.
Experiment [7] concerns T5, p38-alpha.
T5 construct: gene MAPK14

In experiment [8] the test system is T6, p38-beta.
T6 construct: gene MAPK11

Experiment [9] has as its system p38-delta.
Experiment [10] relates to T7, p38-gamma.
T7 construct: gene MAPK12
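Further: KINOMEscan kinase panel screen.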

For the molecule `O=C(NCCCN1CCOCC1)c1cccc(Nc2nccc(Nc3ccc(Oc4ccccc4)cc3)n2)c1` [GW663929], the “%Inh” value in [1] is given as 1%; in experiment [2], 84%; in experiment [3] it was 22%; in [4], 26%; in experiment [5], 47%; in experiment [6], 6%. Besides, the “%Inh” value in [7] is 11%; in experiment [8], 0%; in experiment [9], 18%; in experiment [10] it was 0%.

For `CN1c2ccc(CNc3ccc(F)cc3)cc2-c2c(cnn2C)S1(=O)=O`, the “%Inh” value in experiment [1], in [2], in experiment [3], in experiment [4], in experiment [5] and in experiment [6] was 0% in each case. Besides, the “%Inh” value in experiment [7] is reported as 0%; in experiment [8], 0%; in [9], 0%; in [10], 14%.

With `Cc1cccc(Cn2ccn3c(=O)cc(N4CCOCC4)nc23)c1` [GSK2297542], the “%Inh” value in experiment [1] stood at 16%; in experiment [2], 19%; in [3] it was 17%; in experiment [4] it was 12%; in experiment [5] it was 17%; in [6], 0%. Further, the “%Inh” value amounted to 27% in experiment [7], 0% in [8], 36% in experiment [9] and 51% in experiment [10].

Regarding `O=C1Cc2cc(Nc3nc(NCc4cccc(S(=O)(=O)C(F)(F)F)c4)ncc3C(F)(F)F)ccc2N1`, the “%Inh” value in experiment [1] was determined as 0%; in experiment [2] it was 8%; in experiment [3], 10%; in experiment [4], 25%; in experiment [5], 1%; in experiment [6] it was 9%. The “%Inh” value is 22% in experiment [7], 0% in experiment [8], 15% in experiment [9] and 0% in experiment [10].

Consider `COc1cc(Nc2nccc(N3CCC(NC(=O)c4cccc(NC(C)=O)c4)C3)n2)cc(OC)c1OC` (centres unmarked) [GSK1379754], for which the “%Inh” value in [1] came out at 0%; in [2], 18%; in [3] it was 3%; in [4], 19%; in experiment [5], 0%; in [6] it was 0%. In addition, the “%Inh” value in experiment [7], in [8], in [9] and in experiment [10] was 0% each time.

As for `CC(C)(C)n1cnc2c(N)ncnc21` [SKF-97359], the “%Inh” value was determined as 0% in experiment [1]; 27% in [2]; 0% in [3]; 0% in experiment [4]; 0% in [5]; 21% in experiment [6]. Also, the “%Inh” value in [7] is on record as 0%; in [8], 0%; in experiment [9], 0%; in experiment [10], 2%.

With `CN1c2ccc(NCc3ccc(F)cc3)cc2-c2c(cnn2C)S1(=O)=O`, the “%Inh” value came to 0% in [1]; 0% in [2]; 0% in [3]; 8% in [4]; 0% in [5]; 0% in experiment [6]. Besides, the “%Inh” value in experiment [7] is 0%; in [8], 0%; in experiment [9], 13%; in experiment [10] it was 0%.

For the molecule `COc1ccc(S(=O)(=O)NC2CCN(c3cc(C)nc(Nc4cccc(C#N)c4)n3)CC2)cc1.O=C(O)C(F)(F)F` [GSK1653539], the “%Inh” value came to 0% in experiment [1]; 4% in [2]; 20% in experiment [3]; 0% in experiment [4]; 0% in experiment [5]; 0% in [6]. For the same molecule, the “%Inh” value in experiment [7] was 9%; in [8] it was 0%; in experiment [9], 28%; in experiment [10], 0%.

With `Fc1ccc(-c2ncn(CCCN3CCOCC3)c2-c2ccccn2)cc1` [SB-211742], the “%Inh” value in experiment [1] is on record as 0%; in [2], 0%; in [3], 0%; in [4], 0%; in experiment [5], 0%; in experiment [6], 3%. Further, the “%Inh” value came to 2% in experiment [7], 0% in [8], 2% in experiment [9] and 23% in [10].

Regarding `Cl.Oc1cccc(Nc2ccnc3cc(-c4ccncc4)ccc23)c1` [GW494601], the “%Inh” value in experiment [1] worked out at 0%; in [2] it was 94.6%; in experiment [3], 7%; in experiment [4], 91.7%; in [5], 84%; in [6], 2%. Moreover, the “%Inh” value worked out at 50% in experiment [7], 0% in [8], 25% in [9] and 0% in experiment [10].

For the molecule `O=C1NC(=O)C(N2CCc3ccccc32)=C1c1cccc(Cl)c1` [SB-408010], the “%Inh” value in experiment [1] is reported as 17%; in [2], 0%; in experiment [3], 0%; in experiment [4], 0%; in experiment [5], 14%; in experiment [6], 29%. Besides, the “%Inh” value in experiment [7] amounted to 7%; in experiment [8], 7%; in experiment [9], 15%; in experiment [10], 0%.

Regarding `COc1cc2c(cc1OC[C@@H](O)CO)ncc1c3ccc(C#N)cc3[nH]c21`, the “%Inh” value amounted to 0% in [1]; 0% in [2]; 0% in [3]; 90% in experiment [4]; 1% in experiment [5]; 0% in [6]. Further, the “%Inh” value in experiment [7] turned out to be 5%; in experiment [8], 15%; in experiment [9], 0%; in experiment [10], 18%.

Consider `NCC(NC(=O)c1cc(-c2cn[nH]c2)c(-c2ccnc3[nH]ccc23)s1)c1ccccc1.O=C(O)C(F)(F)F.O=C(O)C(F)(F)F` (centres unmarked) [GSK1325775], for which the “%Inh” value in [1] amounted to 8%; in [2], 0%; in experiment [3] it was 24%; in [4], 99.8%; in experiment [5], 4%; in experiment [6], 0%. Besides, the “%Inh” value in [7] was 10%; in experiment [8], 0%; in [9], 10%; in experiment [10] it was 27%.

Regarding `[2H]C([2H])(c1cccc(C(F)(F)F)c1C)n1ccn2c(=O)nc(N3CCOCC3)cc12` [GSK2336394], the “%Inh” value was 0% in experiment [1]; 7% in experiment [2]; 0% in experiment [3]; 26% in experiment [4]; 4% in experiment [5]; 24% in experiment [6]. The “%Inh” value in [7] came out at 0%; in experiment [8], 0%; in [9] it was 46%; in experiment [10], 0%.

In the case of `O=C(NCCNc1ccnc(Nc2ccc(F)cc2)n1)Nc1ccccc1F` [GSK1379880], the “%Inh” value in experiment [1] was determined as 0%; in [2], 9%; in experiment [3], 0%; in [4], 26%; in experiment [5] it was 0%; in [6] it was 0%. The “%Inh” value in experiment [7] was 0%; in experiment [8], 0%; in [9] it was 52%; in experiment [10], 0%.

For `O=c1cc(N2CCOCC2)nc2n(Cc3cccc(C(F)(F)F)c3)ccn12` [GSK2297543], the “%Inh” value in [1] is reported as 0%; in experiment [2], 9%; in experiment [3] it was 0%; in experiment [4] it was 0%; in [5] it was 8%; in [6], 0%. Further, the “%Inh” value in [7] was 0%; in experiment [8] it was 0%; in experiment [9] it was 21%; in experiment [10], 11%.

Consider `CC(=O)Nc1ccc(COc2ccc(Nc3ccnc4cc(-c5ccccn5)ccc34)cc2)cc1.Cl` [GW440148], for which the “%Inh” value in experiment [1] stood at 0%; in [2], 23%; in experiment [3], 18%; in [4], 18%; in [5], 73%; in experiment [6], 0%. Moreover, the “%Inh” value in experiment [7] was determined as 28%; in [8], 0%; in [9], 40%; in experiment [10], 0%.
